Laboratory results published in PubChem BioAssay AID1159580 (chemical genetic matrix, 2015).
Screen size: about 5,500 compounds; about 2,000 (36%) were called active. Another 18% or so got no clear call; they are omitted. Cut-off read from the data, not from the text of the source: active = normalized growth mostly below about 0.91 (no sharp cut-off); inconclusive = no clear call, values can overlap the other calls; inactive = mostly above about 0.92. The list shows a part of the results.

Experiment: chemical genetic growth profiling, strain panel (AID 1159580);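 note: tested at 20 µM; growth read once vehicle control cultures reached saturation at 30 °C; 1 = growth at the plate median or of vehicle wells; lower values mean less growth of the strain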
Conditions: S. cerevisiae deletion strains, growth OD
[1] = locus YHR030C, strain SLT2, active compounds read low
[2] = locus YHR079C, strain IRE1, active compounds read low
[3] = locus YJL095W, strain BCK1, active compounds read low
[4] = locus YJR066W, strain TOR1, active compounds read low
[5] = locus YLR113W, strain HOG1, active compounds read low
[6] = locus YNL183C, strain NPR1, active compounds read low
[7] = locus YOR231W, strain MKK1, active compounds read low
[8] = locus YPL256C, strain CLN2, active compounds read low

Measured: normalized growth

COc1cc2c3cc1Oc1c(OC)c(OC)cc4c1[C@@H](Cc1cccc(c1)Oc1ccc(c(O)c1)C[C@@H]3N(C)CC2)N(C)CC4
inactive: [1] 1.02 | [2] 1.01 | [3] 0.994 | [4] 0.984 | [5] 0.968 | [6] 0.983 | [7] 1.03 | [8] 1.07

COc1ccc2cc1Oc1ccc(cc1)C[C@H]1c3c(cc4c(c3Oc3cc5c(cc3OC)CCN(C)[C@@H]5C2)OCO4)CCN1C
inactive: locus YAL021C, strain ccr4, active compounds read low 1.01 | locus YAL026C, strain drs2, active compounds read low 1.01 | locus YAL030W, strain snc1, active compounds read low 0.989 | locus YBL061C, strain skt5, active compounds read low 1.01 | locus YBR009C, strain hhf1, active compounds read low 0.959 | locus YBR023C, strain chs3, active compounds read low 1.01 | locus YBR171W, strain sec66, active compounds read low 0.982 | locus YBR231C, strain swc5, active compounds read low 0.959 | locus YBR279W, strain paf1, active compounds read low 0.992 | locus YCL011C, strain gbp2, active compounds read low 1.01 | locus YCL016C, strain dcc1, active compounds read low 1.03 | locus YCL061C, strain MRC1, active compounds read low 0.984 | locus YCL069W, strain vba3, active compounds read low 0.969 | locus YCR088W, strain abp1, active compounds read low 0.987 | locus YDL005C, strain med2, active compounds read low 0.983 | locus YDL040C, strain nat1, active compounds read low 0.982 | locus YDR001C, strain nth1, active compounds read low 0.989 | locus YDR069C, strain doa4, active compounds read low 0.979 | locus YDR137W, strain rgp1, active compounds read low 1.1 | locus YDR159W, strain sac3, active compounds read low 0.875 | locus YDR195W, strain ref2 0.942 | locus YDR297W, strain sur2, active compounds read low 1 | locus YDR334W, strain swr1, active compounds read low 0.963 | locus YDR335W, strain msn5, active compounds read low 1.01 | locus YDR392W, strain spt3, active compounds read low 0.743 | locus YEL003W, strain gim4, active compounds read low 0.975 | locus YEL037C, strain rad23, active compounds read low 0.969 | locus YEL061C, strain CIN8 (second series), active compounds read low 0.98 | locus YER015W, strain faa2, active compounds read low 0.994 | locus YER016W, strain bim1, active compounds read low 1.06 | locus YER111C, strain swi4, active compounds read low 0.997 | locus YER155C, strain BEM2 (second series), active compounds read low 0.874 | locus YFR010W, strain ubp6, active compounds read low 0.966 | locus YGL167C, strain pmr1, active compounds read low 0.976 | locus YGL173C, strain kem1, active compounds read low 0.961 | locus YGL227W, strain vid30, active compounds read low 0.996 | locus YGL240W, strain doc1, active compounds read low 0.962 | locus YGL253W, strain hxk2, active compounds read low 1.01 | locus YHR013C, strain ard1, active compounds read low 0.964 | locus YHR027C, strain rpn1, active compounds read low 0.996 | [1] 1.03 | [2] 1.08 | locus YHR142W, strain chs7, active compounds read low 1.03 | locus YJL092W, strain hpr5, active compounds read low 0.988 | locus YJL095W, strain BCK1 (second series), active compounds read low 0.989 | [3] 1.03 | locus YJL115W, strain asf1, active compounds read low 0.974 | locus YJL129C, strain trk1, active compounds read low 1 | locus YJL154C, strain vps35, active compounds read low 0.986 | locus YJL164C, strain tpk1, active compounds read low 0.962 | locus YJL166W, strain qcr8, active compounds read low 0.955 | locus YJL187C, strain SWE1, active compounds read low 1.01 | [4] 0.987 | locus YKL160W, strain elf1, active compounds read low 1.05 | locus YKR026C, strain gcn3, active compounds read low 0.964 | locus YKR091W, strain srl3, active compounds read low 0.99 | locus YLL001W, strain dnm1, active compounds read low 0.959 | locus YLL026W, active compounds read low 0.999 | locus YLL041C, strain sdh2, active compounds read low 0.977 | locus YLR027C, strain aat2, active compounds read low 1 | [5] 1.07 | locus YLR221C, strain rsa3, active compounds read low 0.997 | locus YLR258W, strain gsy2, active compounds read low 1 | locus YLR262C, strain YPT6 (second series), active compounds read low 1.04 | locus YLR320W, strain mms22, active compounds read low 0.922 | locus YLR342W, strain FKS1, active compounds read low 1.02 | locus YLR357W, strain rsc2, active compounds read low 0.934 | locus YLR370C, strain arc18, active compounds read low 0.999 | locus YLR384C, strain iki3, active compounds read low 1 | locus YML120C, strain ndi1, active compounds read low 0.969 | locus YMR058W, strain fet3, active compounds read low 0.978 | locus YMR125W, strain sto1, active compounds read low 1 | locus YMR129W, active compounds read low 0.971 | locus YMR205C, strain PFK2, active compounds read low 0.973 | locus YMR231W, strain pep5, active compounds read low 0.985 | locus YNL071W, strain lat1, active compounds read low 0.982 | [6] 0.951 | locus YNL209W, strain ssb2, active compounds read low 0.99 | locus YNL248C, strain rpa49, active compounds read low 1.02 | locus YNL322C, strain KRE1 (second series), active compounds read low 1 | locus YNR049C, strain mso1, active compounds read low 1 | locus YOR001W, strain rrp6, active compounds read low 0.953 | locus YOR070C, strain gyp1, active compounds read low 1 | locus YOR080W, strain dia2, active compounds read low 0.977 | locus YOR083W, strain WHI5, active compounds read low 1 | locus YOR106W, strain vam3, active compounds read low 1.04 | [7] 1.06 | locus YOR265W, strain rbl2, active compounds read low 1 | locus YOR270C, strain vph1, active compounds read low 1.06 | locus YOR290C, strain snf2, active compounds read low 1.04 | locus YPL051W, strain arl3, active compounds read low 1.04 | locus YPL078C, strain atp4, active compounds read low 1.03 | locus YPL106C, strain sse1, active compounds read low 0.949 | locus YPL240C, strain hsp82, active compounds read low 0.985 | [8] 1.07
